Here are results for 22 compounds from ChEMBL document CHEMBL3433997, “St. Jude Leishmania screening dataset” (2016).

Holding throughout (type): functional
Test [1] deals with Solute carrier family 2, facilitated glucose transporter member 1 (Homo sapiens) (UniProt P11166). The test can be described thus: ST_JUDE_LEISH: Cytotoxicity at 2uM final concentration against transgenic Leishmania Mexicana promastigotes LmGLUT1 that are glucose transport deficient and complemented with the human glucose transporter GLUT1. Activity is measured by DNA content using SYBR green in vitro.

In test [2] the target is Hexose transporter 1 (Plasmodium falciparum) (UniProt O97467). The test can be described thus: ST_JUDE_LEISH: Cytotoxicity at 2uM final concentration against transgenic Leishmania Mexicana promastigotes LmPfHT that are glucose transport deficient and complemented with the Plasmodium falciparum hexose transporter. Activity is measured by DNA content using SYBR green in vitro.

For test [3], the target named is Glucose transporter (Leishmania mexicana) (UniProt O61059). The test can be described thus: ST_JUDE_LEISH: Cytotoxicity at 2uM final concentration against transgenic Leishmania Mexicana promastigotes LmGT2 that are glucose transport deficient and complemented with the L. Mexicana glucose transporter 2. Activity is measured by DNA content using SYBR green in vitro.

What is called inhibition is the change of the read-out against control, counted positive when it falls.

Sequence of Solute carrier family 2, facilitated glucose transporter member 1 (Homo sapiens) (P11166 whole entry): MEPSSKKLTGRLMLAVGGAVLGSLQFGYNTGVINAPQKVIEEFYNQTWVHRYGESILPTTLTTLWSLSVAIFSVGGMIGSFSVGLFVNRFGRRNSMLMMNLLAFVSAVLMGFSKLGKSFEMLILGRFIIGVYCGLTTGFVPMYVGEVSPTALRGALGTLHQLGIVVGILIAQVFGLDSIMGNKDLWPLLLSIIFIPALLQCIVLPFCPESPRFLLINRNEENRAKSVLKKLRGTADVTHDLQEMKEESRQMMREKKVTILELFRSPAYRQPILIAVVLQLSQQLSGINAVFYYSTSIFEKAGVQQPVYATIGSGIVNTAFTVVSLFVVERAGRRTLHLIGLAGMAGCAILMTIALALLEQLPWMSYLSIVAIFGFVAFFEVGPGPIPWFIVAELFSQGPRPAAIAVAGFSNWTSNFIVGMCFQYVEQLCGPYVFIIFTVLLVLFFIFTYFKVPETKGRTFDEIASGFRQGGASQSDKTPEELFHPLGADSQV

In the case of `Cc1c(C(=O)C2CC2CN2CCC(N3CCCCC3)CC2)sc2ccccc12` (stereo unspecified), the inhibition in test [1] was 2.43%; in test [2], -0.31%; in test [3], 2.09%.
In the case of `COc1ccc2nc(N3CCNCC3)nc(NCCCc3ccccc3)c2c1`, the inhibition in test [1] is 5.1%; in test [2] it was 2.65%; in test [3], 0%.
Consider `COc1ccc(CN2CCCN(Cc3cccc(NC(=O)c4ccc5ccccc5c4)c3)CC2)cc1`, for which the inhibition in test [1] was 1.59%; in test [2] it was 1.71%; in test [3] it was 6.07%.
Taken in the same sequence, the figures for `CC[C@H](NC(=O)c1c(CC2CCN(CC(C)=O)CC2)c(-c2ccccc2)nc2ccccc12)c1ccccc1` were 2.8%, 3.28% and 0.03%.
Take `CCOc1cc(C(C)C)ccc1C1CCN(CCCCNC(=O)c2ccc(NC(=O)c3ccc(Cl)cc3)cc2)CC1`: the inhibition in test [1] amounted to 3.78%; in test [2] it was 4.23%; in test [3], 2.65%.
With `Cc1cccc2nc(-c3ccc(-c4cccc(NC(=O)c5cnccc5C(F)(F)F)c4)cc3)[nH]c12`, the inhibition in test [1] was determined as 11.2%; in test [2] it was 10.4%; in test [3], 8.19%.
Regarding `O=C(Cc1cc(F)cc(F)c1)NC1CCN(c2ccnc3cc(Cl)ccc23)C1` (stereo unspecified), the inhibition in test [1] stood at 1.93%; in test [2], 1.66%; in test [3], 2.22%.
As to `O=c1cc(NCCCNC2CCCc3c2cc(Cl)c(Cl)c3Cl)[nH]c2ccccc12` (stereo unspecified), the inhibition in test [1] was -3.43%; in test [2], 1.1%; in test [3] it was 0.08%.
Taken in the same sequence, the figures for `CN1CCc2cc(O)c(NS(=O)(=O)c3ccc(-c4ccc(Cl)cc4)cc3)cc2CC1` were 12.4%, 9.38% and 9.99%.
In the case of `O=C(Nc1ccc(Cl)cc1)Nc1cccc(-c2cccc(-c3nc4cc(F)ccc4[nH]3)c2)c1`, the inhibition is 7% in test [1], 6.99% in test [2] and 6.45% in test [3].
Taken in the same sequence, the figures for `CN(C)c1ccnc2ccc(NC(=O)Nc3ccnc4ccccc34)cc12` were 1.93%, 2.58% and 1.09%.
Regarding `O=C(Nc1ccc(-c2oc(C(=O)NCCc3cccc(Cl)c3)cc2-c2ccncc2)cc1)Nc1cccc(Cl)c1`, the inhibition in test [1] was determined as 0.9%; in test [2] it was 1.65%; in test [3], 2.92%.
Regarding `Cc1ccc(OCCCCON2C(=N)N=C(N)NC2(C)C)cc1C`, the values for the inhibition in test [1], in test [2] and in test [3] were 1.02%, 1% and 0.54%, respectively.
Take `CCCCCCC(C)c1cc(O)c2c(c1)OC(=O)CC2(CC)c1ccccn1` (stereo unspecified): the inhibition in test [1] came out at 1.55%; in test [2] it was 3.13%; in test [3], 1.77%.
With `Cc1cc2ncn(-c3nccc(NCc4ccc(F)c(C)c4)n3)c2cc1C`, the inhibition turned out to be 4% in test [1], 4.86% in test [2] and 2.52% in test [3].
`Cc1ccc2c(c1)C1(CC(=O)N(CCc3scnc3C)C1=O)C(=O)N2Cc1ccccc1` (stereo unspecified): the inhibition in test [1] was found to be 2.62%; in test [2], 3.66%; in test [3], 3.42%.
Consider `CCOC(=O)C1CCN(CCOc2cc(NC(=O)/C=C/c3ccccc3Cl)ccc2Br)CC1`, for which the inhibition in test [1] was found to be 8.71%; in test [2], 6.51%; in test [3], 7.58%.
Regarding `O=C(C=Cc1ccc(Cl)c(Cl)c1)NCCCCCN1CCCC(CCCNC(=O)C2CC2c2ccccc2)C1` (stereo unspecified), the figures for the inhibition in test [1], in test [2] and in test [3] were 2.64%, 0.94% and 1.66%, respectively.
On the same counts, the results for `CC1CCC(C[C@@H](C(=O)N[C@H](C(=O)Nc2nccs2)[C@@H](C)O)[C@H](CCC(F)(F)F)N(O)C=O)CC1` (stereo partly specified) are 0.36%, -2.34% and 0.78%.
Taken in the same sequence, the figures for `CN(CCCNc1ccc(C(=O)Nc2ccc(C(F)(F)F)cc2)cc1[N+](=O)[O-])Cc1ccccc1` were 1.17%, -0.19% and -3.45%.
Consider `Cc1ccc(C)c(C2CCN(CCCCNC(=O)c3ccc(NC(=O)c4ccc(Cl)cc4)cc3)CC2)c1`, for which the results for the inhibition in test [1], in test [2] and in test [3] were -1.18%, 0.21% and 0.05%, respectively.
In the case of `Cc1ccc2[nH]ncc2c1N(CC1CCCCC1)c1ccnc(Nc2ccc(OCC(O)CN3CC=CCC3)cc2)n1` (stereo unspecified), the inhibition in test [1] was 2.37%; in test [2] it was 3.33%; in test [3] it was -0.59%.
